In PubChem BioAssay AID1159580 (chemical genetic matrix, 2015):
Among all 5,500 compounds or so, about 2,000 (36%) were called active. Another 18% or so got no clear call; they are omitted. Cut-off read from the data, not from the text of the source: active = normalized growth mostly below about 0.91 (no sharp cut-off); inconclusive = no clear call, values can overlap the other calls; inactive = mostly above about 0.92. This is one part of the list.

Experiment: chemical genetic growth profiling, strain panel (AID 1159580);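 note: tested at 20 µM; growth read once vehicle control cultures reached saturation at 30 °C; 1 = growth at the plate median or of vehicle wells; lower values mean less growth of the strain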
Conditions: growth OD

Measured: normalized growth

CC(=O)OCC[C@H](C)CCC=C(C)C
inactive: S. cerevisiae deletion strains, locus YJR043C, strain POL32, hits give low values 1.01 | S. cerevisiae deletion strains, locus YJR066W, strain TOR1, hits give low values 0.979 | S. cerevisiae deletion strains, locus YKL009W, strain mrt4, hits give low values 1.01 | S. cerevisiae deletion strains, locus YKL068W, hits give low values 1.03 | S. cerevisiae deletion strains, locus YKL085W, strain MDH1 (second series), hits give low values 1.01 | S. cerevisiae deletion strains, locus YKL085W, strain MDH1, hits give low values 1.01 | S. cerevisiae deletion strains, locus YKL160W, strain elf1, hits give low values 0.978 | S. cerevisiae deletion strains, locus YKL190W, strain CNB1, hits give low values 1.01 | S. cerevisiae deletion strains, locus YKR001C, strain vps1, hits give low values 1.03 | S. cerevisiae deletion strains, locus YKR026C, strain gcn3, hits give low values 0.994 | S. cerevisiae deletion strains, locus YKR091W, strain srl3, hits give low values 0.986 | S. cerevisiae deletion strains, locus YLL001W, strain dnm1, hits give low values 1.03 | S. cerevisiae deletion strains, locus YLL026W, hits give low values 1.03 | S. cerevisiae deletion strains, locus YLL041C, strain sdh2, hits give low values 1.02 | S. cerevisiae deletion strains, locus YLR027C, strain aat2, hits give low values 1.02 | S. cerevisiae deletion strains, locus YLR039C, strain RIC1, hits give low values 1.08 | S. cerevisiae deletion strains, locus YLR058C, strain SHM2, hits give low values 1.02 | S. cerevisiae deletion strains, locus YLR102C, strain apc9, hits give low values 1.02 | S. cerevisiae deletion strains, locus YLR113W, strain HOG1, hits give low values 1.05 | S. cerevisiae deletion strains, locus YLR221C, strain rsa3, hits give low values 1.04 | S. cerevisiae deletion strains, locus YLR258W, strain gsy2, hits give low values 1.03 | S. cerevisiae deletion strains, locus YLR262C, strain YPT6 (second series), hits give low values 0.991 | S. cerevisiae deletion strains, locus YLR262C, strain YPT6, hits give low values 1.09 | S. cerevisiae deletion strains, locus YLR268W, strain sec22, hits give low values 1.03 | S. cerevisiae deletion strains, locus YLR320W, strain mms22, hits give low values 1 | S. cerevisiae deletion strains, locus YLR330W, strain CHS5, hits give low values 1 | S. cerevisiae deletion strains, locus YLR342W, strain FKS1 (second series), hits give low values 1.01 | S. cerevisiae deletion strains, locus YLR342W, strain FKS1, hits give low values 0.975 | S. cerevisiae deletion strains, locus YLR357W, strain rsc2, hits give low values 0.981 | S. cerevisiae deletion strains, locus YLR370C, strain arc18, hits give low values 0.996 | S. cerevisiae deletion strains, locus YLR371W, strain rom2, hits give low values 1.02 | S. cerevisiae deletion strains, locus YLR384C, strain iki3, hits give low values 0.971 | S. cerevisiae deletion strains, locus YLR418C, strain cdc73, hits give low values 1.02 | S. cerevisiae deletion strains, locus YML016C, strain PPZ1, hits give low values 1.02 | S. cerevisiae deletion strains, locus YML032C, strain rad52, hits give low values 1.03 | S. cerevisiae deletion strains, locus YML120C, strain ndi1, hits give low values 0.988 | S. cerevisiae deletion strains, locus YML124C, strain tub3, hits give low values 1.02 | S. cerevisiae deletion strains, locus YMR058W, strain fet3, hits give low values 0.989 | S. cerevisiae deletion strains, locus YMR078C, strain ctf18, hits give low values 1.04 | S. cerevisiae deletion strains, locus YMR125W, strain sto1, hits give low values 0.985 | S. cerevisiae deletion strains, locus YMR129W, hits give low values 0.985 | S. cerevisiae deletion strains, locus YMR205C, strain PFK2, hits give low values 1.01 | S. cerevisiae deletion strains, locus YMR223W, strain ubp8, hits give low values 1.04 | S. cerevisiae deletion strains, locus YMR231W, strain pep5, hits give low values 0.983 | S. cerevisiae deletion strains, locus YMR307W, strain GAS1, hits give low values 1.05 | S. cerevisiae deletion strains, locus YNL067W, strain RPL9B, hits give low values 1.02 | S. cerevisiae deletion strains, locus YNL071W, strain lat1, hits give low values 0.989 | S. cerevisiae deletion strains, locus YNL153C, strain GIM3, hits give low values 1.01 | S. cerevisiae deletion strains, locus YNL183C, strain NPR1, hits give low values 0.991 | S. cerevisiae deletion strains, locus YNL209W, strain ssb2, hits give low values 0.979 | S. cerevisiae deletion strains, locus YNL233W, strain BNI4, hits give low values 1.01 | S. cerevisiae deletion strains, locus YNL248C, strain rpa49, hits give low values 0.984 | S. cerevisiae deletion strains, locus YNL250W, strain rad50, hits give low values 1.03 | S. cerevisiae deletion strains, locus YNL271C, strain bni1, hits give low values 1.02 | S. cerevisiae deletion strains, locus YNL298W, strain CLA4, hits give low values 1.05 | S. cerevisiae deletion strains, locus YNL307C, strain MCK1, hits give low values 1.04 | S. cerevisiae deletion strains, locus YNL322C, strain KRE1 (second series), hits give low values 0.974 | S. cerevisiae deletion strains, locus YNL322C, strain KRE1, hits give low values 1.01 | S. cerevisiae deletion strains, locus YNR049C, strain mso1, hits give low values 0.996 | S. cerevisiae deletion strains, locus YNR052C, strain pop2, hits give low values 1.01 | S. cerevisiae deletion strains, locus YOL012C, strain htz1 1.25 | S. cerevisiae deletion strains, locus YOL147C, strain pex11, hits give low values 1.03 | S. cerevisiae deletion strains, locus YOR001W, strain rrp6, hits give low values 1.02 | S. cerevisiae deletion strains, locus YOR061W, strain CKA2, hits give low values 1.01 | S. cerevisiae deletion strains, locus YOR069W, strain VPS5, hits give low values 1 | S. cerevisiae deletion strains, locus YOR070C, strain gyp1, hits give low values 0.994 | S. cerevisiae deletion strains, locus YOR080W, strain dia2, hits give low values 0.968 | S. cerevisiae deletion strains, locus YOR083W, strain WHI5, hits give low values 0.972 | S. cerevisiae deletion strains, locus YOR106W, strain vam3, hits give low values 0.971 | S. cerevisiae deletion strains, locus YOR136W, strain idh2, hits give low values 1.02 | S. cerevisiae deletion strains, locus YOR144C, strain elg1, hits give low values 1.03 | S. cerevisiae deletion strains, locus YOR184W, strain ser1, hits give low values 1.02 | S. cerevisiae deletion strains, locus YOR231W, strain MKK1, hits give low values 1.06 | S. cerevisiae deletion strains, locus YOR265W, strain rbl2, hits give low values 0.995 | S. cerevisiae deletion strains, locus YOR270C, strain vph1, hits give low values 1.03 | S. cerevisiae deletion strains, locus YOR290C, strain snf2, hits give low values 0.997 | S. cerevisiae deletion strains, locus YOR316C, strain cot1, hits give low values 1.02 | S. cerevisiae deletion strains, locus YPL051W, strain arl3, hits give low values 0.99 | S. cerevisiae deletion strains, locus YPL078C, strain atp4, hits give low values 0.967 | S. cerevisiae deletion strains, locus YPL106C, strain sse1, hits give low values 0.949 | S. cerevisiae deletion strains, locus YPL240C, strain hsp82, hits give low values 0.99 | S. cerevisiae deletion strains, locus YPL256C, strain CLN2, hits give low values 0.997 | S. cerevisiae deletion strains, locus YPR119W, strain clb2, hits give low values 1.02 | S. cerevisiae deletion strains, locus YPR141C, strain kar3, hits give low values 1.03 | S. cerevisiae deletion strains, locus YPR163C, strain tif3, hits give low values 1.02 | S. cerevisiae deletion strains, locus YPR167C, strain met16, hits give low values 1.02 | S. cerevisiae deletion strains, strain wtn01, hits give low values 1.02 | S. cerevisiae strains, strain wild type, hits give low values 1
